Data: PubChem BioAssay (Tox21)
Results filed as inconclusive are left out. Active and inactive are the calls of the source. Unless noted, calls come from the whole dose curve; as a rule, active = well fitted curve in the direction sought with a large enough effect in the repeat runs; inconclusive = weak or mixed curves; inactive = no such curve, though single readings can be large; an effect the other way counts as inactive or inconclusive.

Columns and labels:
[1] = qHTS assay to identify small molecule agonists of the TGF-beta/Smad signaling pathway (AID 1346859; active = well fitted activation curve with a large enough effect in the signal ratio in the repeat runs, not every such curve was filed as active; the % refers to the signal ratio; note: series mostly up to about 77 µM)
How it was run: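 Dual-wavelength fluorescence (460/530 nm emission) quantified beta-lactamase expression under the Smad binding element in HEK 293T cells following 5 hr compound treatment at 37 C.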

[2] = biological target: Thyrotropin-releasing hormone receptor (Homo sapiens) (UniProt P34981); experiment: qHTS assay to identify small molecule antagonists of the thyrotropin-releasing hormone receptor (TRHR) signaling pathway (AID 1346877; active = well fitted inhibition curve with a large enough effect in the repeat runs, not every such curve was filed as active; note: series mostly up to about 51 µM)
Chain of Thyrotropin-releasing hormone receptor (Homo sapiens) (P34981 whole entry, looked up): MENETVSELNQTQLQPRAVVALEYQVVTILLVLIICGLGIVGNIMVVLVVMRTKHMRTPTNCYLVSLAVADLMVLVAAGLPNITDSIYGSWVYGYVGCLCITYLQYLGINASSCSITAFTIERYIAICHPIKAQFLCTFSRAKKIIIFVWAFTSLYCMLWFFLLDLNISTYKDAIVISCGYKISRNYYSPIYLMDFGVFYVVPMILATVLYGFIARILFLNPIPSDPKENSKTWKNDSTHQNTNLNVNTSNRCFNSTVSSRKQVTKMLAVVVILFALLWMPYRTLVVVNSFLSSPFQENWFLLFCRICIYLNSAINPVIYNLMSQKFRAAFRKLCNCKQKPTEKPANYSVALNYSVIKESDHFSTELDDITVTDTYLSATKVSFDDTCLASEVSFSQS
How it was run: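 Screening used HEK293 cells engineered with TRHR, with a brief 5 min room-temperature compound exposure preceding addition of TRH to 1 nM. The read-out was kinetic calcium-dye fluorescence, concentration-response from 15 doses in triplicate.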

[3] = biological target: Thyrotropin-releasing hormone receptor (Homo sapiens) (UniProt P34981); experiment: qHTS assay to identify small molecule agonists of the thyrotropin-releasing hormone receptor (TRHR) signaling pathway (AID 1346891; calls by dose curve;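 note: HEK293 cells expressing TRHR with calcium dye readout; series mostly up to about 58 µM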)
How it was run: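 Kinetic fluorescence (3 min, 1 s intervals) reported intracellular calcium after compound transfer onto TRHR-Hek293 cells pre-loaded with dye for 2 h at 37 °C.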

[4] = Caspase-3/7 induction in CHO-K1 cells by small molecules, qHTS cell viability counter screen (AID 1346979); note: nearly all actives have a fitted effect of over 35% in size
How it was run: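 Seeding: 1,500 CHO-K1 cells/well. Rest: 5hr, 37C. Treatment: compounds in DMSO, 16hr. Read: CellTiter-Fluor, 1hr, fluorescence.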

[5] = Caspase-3/7 induction in CHO-K1 cells by small molecules, qHTS assay (AID 1346980); note: nearly all actives have a fitted effect of over 15% in size
How it was run: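 Wild-type CHO-K1 cells exposed to compounds for 17hr at 37 C, 5% CO2. Caspase-3/7 activity then measured by Caspase-Glo 3/7 luminescence after 30min at room temperature.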

[6] = Caspase-3/7 induction in HepG2 cells by small molecules, qHTS cell viability counter screen (AID 1346981); note: series mostly up to about 92 µM; nearly all actives have a fitted effect of over 30% in size
How it was run: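 Multiplexed with the caspase-3/7 assay: HepG2 cells, 16 hr compound treatment, CellTiter-Fluor viability detection by fluorescence.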

[7] = biological target: Nuclear receptor subfamily 1 group I member 2 (Homo sapiens) (UniProt O75469); experiment: Human pregnane X receptor (PXR) small molecule agonists, qHTS assay (AID 1346982); note: nearly all actives have a fitted effect of over 35% in size; note: potency is the fitted concentration of half-maximal effect
Chain of Nuclear receptor subfamily 1 group I member 2 (Homo sapiens) (O75469 whole entry, looked up): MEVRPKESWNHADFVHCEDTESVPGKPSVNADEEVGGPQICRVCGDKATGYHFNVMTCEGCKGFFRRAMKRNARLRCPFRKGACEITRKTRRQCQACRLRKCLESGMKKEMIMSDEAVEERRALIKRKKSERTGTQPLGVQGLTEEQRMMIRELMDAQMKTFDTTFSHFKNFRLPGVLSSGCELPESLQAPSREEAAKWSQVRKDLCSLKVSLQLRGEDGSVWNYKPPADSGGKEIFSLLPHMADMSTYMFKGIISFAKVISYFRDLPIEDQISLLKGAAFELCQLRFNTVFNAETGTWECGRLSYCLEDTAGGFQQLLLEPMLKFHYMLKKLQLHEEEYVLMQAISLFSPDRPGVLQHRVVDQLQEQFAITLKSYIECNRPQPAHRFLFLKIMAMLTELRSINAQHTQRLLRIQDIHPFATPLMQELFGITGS
How it was run: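 We seeded PXR-Luc HepG2 cells in assay medium containing 5% charcoal-stripped FBS, added compounds 5 hr later, incubated 24 hr, and read luminescence with ONE-Glo reagent.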

[8] = biological target: Cytochrome P450 2D6 (Homo sapiens) (UniProt P10635); experiment: Cytochrome P450 Family 2 Subfamily D Member 6 (CYP2D6) small molecule antagonists: luciferase reporter qHTS assay (AID 1671196); note: nearly all actives have a fitted effect of over 50% in size; note: potency is the fitted concentration of half-maximal effect; for activity change, negative = inhibition: series mostly up to about 120 µM
Chain of Cytochrome P450 2D6 (Homo sapiens) (P10635 whole entry, looked up): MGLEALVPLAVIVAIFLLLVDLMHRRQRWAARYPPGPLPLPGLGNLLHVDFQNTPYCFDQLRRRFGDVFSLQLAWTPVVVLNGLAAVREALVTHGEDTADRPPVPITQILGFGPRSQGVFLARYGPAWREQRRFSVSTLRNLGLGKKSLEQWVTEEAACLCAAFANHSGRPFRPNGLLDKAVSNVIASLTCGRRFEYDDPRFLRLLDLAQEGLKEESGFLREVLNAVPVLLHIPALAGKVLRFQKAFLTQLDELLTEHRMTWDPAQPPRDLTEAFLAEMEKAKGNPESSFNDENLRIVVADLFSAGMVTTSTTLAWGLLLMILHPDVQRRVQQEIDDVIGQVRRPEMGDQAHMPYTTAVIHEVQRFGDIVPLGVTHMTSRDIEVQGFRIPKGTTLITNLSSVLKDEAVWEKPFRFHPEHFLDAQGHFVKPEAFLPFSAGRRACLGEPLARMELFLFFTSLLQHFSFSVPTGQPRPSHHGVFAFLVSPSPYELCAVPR
How it was run: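 Luminescence (RLU), read 20 min after detection reagent, indicated CYP2D6 conversion of proluciferin to luciferin during a 1 h NADPH-dependent reaction at room temperature.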

[9] = biological target: Cytochrome P450 2C9 (Homo sapiens) (UniProt P11712); experiment: Cytochrome P450 Family 2 Subfamily C Member 9 (CYP2C9) small molecule antagonists: luciferase reporter qHTS assay (AID 1671198); note: nearly all actives have a fitted effect of over 50% in size; note: potency is the fitted concentration of half-maximal effect; for activity change, negative = inhibition: series mostly up to about 120 µM
Chain of Cytochrome P450 2C9 (Homo sapiens) (P11712 whole entry, looked up): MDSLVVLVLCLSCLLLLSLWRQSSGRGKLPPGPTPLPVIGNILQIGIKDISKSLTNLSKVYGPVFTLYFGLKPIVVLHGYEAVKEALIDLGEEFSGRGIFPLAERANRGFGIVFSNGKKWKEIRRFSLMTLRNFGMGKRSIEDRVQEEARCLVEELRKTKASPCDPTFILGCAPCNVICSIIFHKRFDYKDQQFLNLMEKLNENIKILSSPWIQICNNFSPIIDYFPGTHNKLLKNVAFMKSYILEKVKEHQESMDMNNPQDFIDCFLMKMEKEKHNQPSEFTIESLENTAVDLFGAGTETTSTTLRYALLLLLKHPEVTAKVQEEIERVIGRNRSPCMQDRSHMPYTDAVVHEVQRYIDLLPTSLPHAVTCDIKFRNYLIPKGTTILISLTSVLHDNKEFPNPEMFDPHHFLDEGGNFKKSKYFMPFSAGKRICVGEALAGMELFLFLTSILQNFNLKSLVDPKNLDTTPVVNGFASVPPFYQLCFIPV
How it was run: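 P450-Glo proluciferin substrate with CYP2C9 enzyme; 10 min RT preincubation, then NADPH regeneration 1 h at 37C; luciferin detection reagent 20 min RT, luminescence in relative luminescence units.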

[10] = biological target: Cytochrome P450 1A2 (Homo sapiens) (UniProt P05177); experiment: Cytochrome P450 Family 1 Subfamily A Member 2 (CYP1A2) small molecule antagonists: luciferase reporter qHTS assay (AID 1671199); note: nearly all actives have a fitted effect of over 50% in size; note: potency is the fitted concentration of half-maximal effect; for activity change, negative = inhibition: series mostly up to about 120 µM
Chain of Cytochrome P450 1A2 (Homo sapiens) (P05177 whole entry, looked up): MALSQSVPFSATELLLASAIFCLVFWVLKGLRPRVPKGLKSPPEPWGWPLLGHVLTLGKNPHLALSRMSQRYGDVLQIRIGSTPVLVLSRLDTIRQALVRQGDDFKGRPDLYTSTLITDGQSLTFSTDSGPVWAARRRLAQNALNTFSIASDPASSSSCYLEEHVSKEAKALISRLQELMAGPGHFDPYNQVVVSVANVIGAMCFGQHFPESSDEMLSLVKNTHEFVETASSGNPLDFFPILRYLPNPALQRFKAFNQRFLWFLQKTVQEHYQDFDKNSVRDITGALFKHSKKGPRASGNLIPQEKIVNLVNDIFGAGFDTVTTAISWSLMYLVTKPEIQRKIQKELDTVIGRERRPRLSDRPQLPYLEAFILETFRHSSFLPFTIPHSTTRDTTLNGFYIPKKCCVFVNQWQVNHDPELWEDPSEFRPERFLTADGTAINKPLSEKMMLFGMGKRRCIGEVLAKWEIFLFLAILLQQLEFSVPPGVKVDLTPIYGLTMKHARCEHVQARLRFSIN
How it was run: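 CYP1A2 turnover of a luminogenic substrate was quantified after 1 h with NADPH regeneration at room temperature. Furafylline served as positive control.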

[11] = biological target: Voltage-gated inwardly rectifying potassium channel KCNH2 (Homo sapiens) (UniProt Q12809); experiment: Human Ether-a-go-go-Related Gene (hERG) channel small molecule antagonists: fluorescence cell-based qHTS assay (AID 1671200);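 note: hERG-expressing U2OS cells given a thallium stimulus after FluxOR II dye loading; series mostly up to about 77 µM; nearly all actives have a fitted effect of over 50% in size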
Chain of Voltage-gated inwardly rectifying potassium channel KCNH2 (Homo sapiens) (Q12809 whole entry, looked up): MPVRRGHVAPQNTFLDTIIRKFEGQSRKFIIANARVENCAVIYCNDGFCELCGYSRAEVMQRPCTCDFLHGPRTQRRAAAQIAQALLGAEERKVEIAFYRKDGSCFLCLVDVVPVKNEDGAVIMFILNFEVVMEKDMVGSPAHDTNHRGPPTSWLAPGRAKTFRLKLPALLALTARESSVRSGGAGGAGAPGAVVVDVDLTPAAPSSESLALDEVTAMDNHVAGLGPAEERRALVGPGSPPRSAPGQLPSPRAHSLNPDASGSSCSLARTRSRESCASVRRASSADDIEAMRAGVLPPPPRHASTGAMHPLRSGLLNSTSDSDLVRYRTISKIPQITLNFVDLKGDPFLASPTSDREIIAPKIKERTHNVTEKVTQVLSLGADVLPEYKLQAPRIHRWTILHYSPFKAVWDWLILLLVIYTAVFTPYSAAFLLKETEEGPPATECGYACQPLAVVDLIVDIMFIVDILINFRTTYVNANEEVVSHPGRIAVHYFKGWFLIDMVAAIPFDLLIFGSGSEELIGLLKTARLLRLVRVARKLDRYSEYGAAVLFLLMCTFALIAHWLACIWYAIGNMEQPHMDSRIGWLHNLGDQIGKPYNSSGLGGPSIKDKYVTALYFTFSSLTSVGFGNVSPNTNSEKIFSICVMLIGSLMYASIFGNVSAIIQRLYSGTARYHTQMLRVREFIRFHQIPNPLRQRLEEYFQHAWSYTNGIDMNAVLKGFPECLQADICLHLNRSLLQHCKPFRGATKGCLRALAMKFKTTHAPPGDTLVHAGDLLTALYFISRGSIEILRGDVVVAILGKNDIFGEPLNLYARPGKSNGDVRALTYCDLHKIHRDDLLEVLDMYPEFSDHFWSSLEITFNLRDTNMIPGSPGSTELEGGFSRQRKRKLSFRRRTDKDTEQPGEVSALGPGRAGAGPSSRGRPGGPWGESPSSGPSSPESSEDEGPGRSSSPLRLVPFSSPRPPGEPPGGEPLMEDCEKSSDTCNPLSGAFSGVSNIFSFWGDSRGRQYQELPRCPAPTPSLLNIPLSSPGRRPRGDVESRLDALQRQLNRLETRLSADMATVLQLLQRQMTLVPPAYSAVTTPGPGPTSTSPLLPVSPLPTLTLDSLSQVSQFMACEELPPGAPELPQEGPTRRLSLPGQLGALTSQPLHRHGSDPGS
How it was run: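 First, 1000 cells per well are seeded and cultured overnight at 37 C. Next, FluxOR II dye is loaded for 1 h at room temperature, protected from light. After 10 more minutes, stimulus is added and fluorescence is read.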

[12] = Caspase-3/7 induction in HepG2 cells by small molecules, qHTS assay (AID 1346978); note: nearly all actives have a fitted effect of over 15% in size
How it was run: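 Wild-type HepG2 cells, 2,000/well, settled 5 hr at 37 C and 5% CO2, then compound-treated for 17 hr; caspase-3/7 activity read by luminescent Caspase-Glo 3/7 after 30 min at room temperature.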

[13] = biological target: Nuclear receptor subfamily 1 group I member 2 (Rattus norvegicus) (UniProt Q9R1A7); experiment: Rat pregnane X receptor (rPXR) activation by small molecules, qHTS assay (AID 1346983); details: rPXR luciferase reporter cells, One-Glo luminescence, 24 h; active compounds read high; note: nearly all actives have a fitted effect of over 20% in size
Chain of Nuclear receptor subfamily 1 group I member 2 (Rattus norvegicus) (Q9R1A7 whole entry, looked up): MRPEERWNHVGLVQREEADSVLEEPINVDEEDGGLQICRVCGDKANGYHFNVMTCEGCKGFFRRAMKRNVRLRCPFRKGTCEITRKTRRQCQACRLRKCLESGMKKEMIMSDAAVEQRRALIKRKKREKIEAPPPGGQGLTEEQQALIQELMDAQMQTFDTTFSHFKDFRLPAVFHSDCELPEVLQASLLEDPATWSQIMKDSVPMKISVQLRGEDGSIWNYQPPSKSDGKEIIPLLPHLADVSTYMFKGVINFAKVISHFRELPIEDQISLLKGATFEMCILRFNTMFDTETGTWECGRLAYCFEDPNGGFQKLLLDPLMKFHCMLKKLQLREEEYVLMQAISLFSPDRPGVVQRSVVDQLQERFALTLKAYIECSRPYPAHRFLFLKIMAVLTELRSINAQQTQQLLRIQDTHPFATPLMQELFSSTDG
How it was run: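 Cell-based rPXR activation assay: rPXR cells, 2,000 per well, rested 5hr at 37 C, then exposed to compounds in DMSO for 24 hr at 37 C. Luciferase activity read by One-Glo luminescence after 30 min at room temperature.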

[14] = biological target: Nuclear receptor subfamily 1 group I member 2 (Homo sapiens) (UniProt O75469); experiment: CYP3A4 induction through human pregnane X receptor (PXR) by small molecules, qHTS assay (AID 1346984); note: nearly all actives have a fitted effect of over 40% in size
How it was run: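 qHTS, concentration-response format: HepG2 DPX-2 line, PXR/CYP3A4-luc. Exposure 24 h, 37C. Substrate Luciferin-IPA 3uM final, 3 h. Detection One-Glo, 30 min RT.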

[15] = biological target: Nuclear receptor subfamily 1 group I member 2 (Homo sapiens) (UniProt O75469); experiment: Human pregnane X receptor (PXR) activation by small molecules, qHTS assay (AID 1346985); note: nearly all actives have a fitted effect of over 40% in size
How it was run: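 DPX-2 cells (HepG2 co-transfected with a PXR response element and a CYP3A4-promoter luciferase construct) were seeded at 2,000 per well, rested 5 hr at 37C, then exposed to DMSO-dissolved compounds for 24 hr. Activation was read as luciferase luminescence.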

[16] = biological target: Cytochrome P450 2C19 (Homo sapiens) (UniProt P33261); experiment: Cytochrome P450 Family 2 Subfamily C Member 19 (CYP2C19) small molecule antagonists: luciferase reporter qHTS assay (AID 1671197); note: nearly all actives have a fitted effect of over 65% in size; note: potency is the fitted concentration of half-maximal effect; for activity change, negative = inhibition: series mostly up to about 120 µM
Chain of Cytochrome P450 2C19 (Homo sapiens) (P33261 whole entry, looked up): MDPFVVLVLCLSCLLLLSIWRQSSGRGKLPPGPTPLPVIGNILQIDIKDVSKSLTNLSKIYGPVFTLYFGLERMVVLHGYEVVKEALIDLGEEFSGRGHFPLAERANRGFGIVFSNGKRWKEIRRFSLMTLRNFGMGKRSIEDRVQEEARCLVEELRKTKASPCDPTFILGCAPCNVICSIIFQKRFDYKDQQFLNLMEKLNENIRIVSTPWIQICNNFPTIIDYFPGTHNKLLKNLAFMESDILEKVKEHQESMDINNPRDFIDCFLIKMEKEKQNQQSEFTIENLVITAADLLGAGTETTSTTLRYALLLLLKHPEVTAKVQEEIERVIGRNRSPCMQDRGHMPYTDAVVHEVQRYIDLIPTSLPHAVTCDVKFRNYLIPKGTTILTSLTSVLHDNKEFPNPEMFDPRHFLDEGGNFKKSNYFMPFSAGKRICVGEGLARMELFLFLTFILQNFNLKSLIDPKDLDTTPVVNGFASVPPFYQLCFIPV
How it was run: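 Light output is proportional to CYP2C19 activity: proluciferin substrate is converted to luciferin, then detected by a luciferin detection reagent that also stops the 1 h, 37C NADPH-driven reaction. Ketoconazole serves as positive control.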

[17] = biological target: Cytochrome P450 3A4 (Homo sapiens) (UniProt P08684); experiment: Cytochrome P450 Family 3 Subfamily A Member 4 (CYP3A4) small molecule antagonists: luciferase reporter qHTS assay (AID 1671201)
Chain of Cytochrome P450 3A4 (Homo sapiens) (P08684 whole entry, looked up): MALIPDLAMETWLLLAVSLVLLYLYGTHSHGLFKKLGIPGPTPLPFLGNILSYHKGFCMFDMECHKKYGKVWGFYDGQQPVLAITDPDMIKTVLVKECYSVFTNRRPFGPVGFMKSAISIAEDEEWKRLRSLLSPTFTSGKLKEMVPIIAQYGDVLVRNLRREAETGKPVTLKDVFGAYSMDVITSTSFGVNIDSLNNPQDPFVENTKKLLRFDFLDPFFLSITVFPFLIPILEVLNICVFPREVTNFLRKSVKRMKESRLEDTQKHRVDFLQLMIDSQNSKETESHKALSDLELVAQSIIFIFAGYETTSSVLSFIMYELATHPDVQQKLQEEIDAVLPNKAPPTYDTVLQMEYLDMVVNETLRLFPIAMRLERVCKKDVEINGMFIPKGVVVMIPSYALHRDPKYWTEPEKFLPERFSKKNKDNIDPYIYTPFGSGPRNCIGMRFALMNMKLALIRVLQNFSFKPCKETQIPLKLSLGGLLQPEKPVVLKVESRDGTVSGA
How it was run: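 Enzyme and proluciferin substrate are mixed with test chemicals for 10 min, then NADPH regeneration system drives turnover for 1 h at room temperature. A detection reagent halts the reaction; luminescence after 20 min gives relative activity.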

[18] = Human pregnane X receptor (PXR) small molecule agonists, qHTS cell viability counter screen (AID 1346977); note: nearly all actives have a fitted effect of over 50% in size
How it was run: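 HepG2 cells stably carrying the PXR-Luc reporter are cultured with 5% charcoal-stripped FBS and treated with compounds for 24hr. CellTiter-Fluor is added at 23hr and fluorescence is read after 1hr.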
% is set by controls: 0 for no effect and ±100 for the full control effect.

CC1(C)CC(OC(=O)CCCCCCCCC(=O)OC2CC(C)(C)NC(C)(C)C2)CC(C)(C)N1
inactive: activation [1] 0.453% [at 15.8 µM] | activity, negative = inhibition [2] 0.698% [at 10.5 µM] | activation [3] 0.325% [at 11.8 µM] | activity change, negative = cytotoxicity [4] -1.35% [at 19 µM] | caspase-3/7 activation [5] -0.118% [at 19 µM] | activity change, negative = cytotoxicity [6] -0.861% [at 19 µM] | activation [7] 26.4% [at 19 µM] | activity change, negative = inhibition [8] -17.8% [at 23.6 µM] | activity change, negative = inhibition [9] -10.9% [at 23.6 µM] | activity change, negative = inhibition [10] -5.32% [at 23.6 µM] | activity change, negative = inhibition [11] -0.993% [at 15.8 µM]

CC(C)NCC(O)c1ccc2ccccc2c1 (configuration not stated)
active: Potency [8] 2.19 µM | Potency [10] 15.5 µM
inactive: outcome [1] | outcome [2] | outcome [3] | outcome [12] | Potency [4] | outcome [5] | outcome [6] | Potency [7] | max activation [13] -0.315% | Potency [14] | Potency [15] | Potency [16] | Potency [9] | Potency [11] | Potency [17]

CN(C)C(C)(C)CO
inactive: outcome [1] | outcome [2] | outcome [18] | outcome [12] | Potency [4] | outcome [5] | outcome [6] | Potency [7] | Potency [8] | Potency [16] | Potency [9] | Potency [10] | Potency [11] | Potency [17]

Cn1nnc2c(C(N)=O)ncn2c1=O
inactive: outcome [1] | outcome [2] | outcome [3] | outcome [18] | Potency [4] | outcome [6] | Potency [7] | max activation [13] -4.63% | Potency [14] | Potency [15] | Potency [8] | Potency [9] | Potency [10] | Potency [11] | Potency [17]

O=C(O)CCCCCC(=O)O
inactive: outcome [1] | outcome [2] | outcome [3] | outcome [18] | Potency [4] | outcome [5] | outcome [6] | Potency [7] | Potency [16] | Potency [9] | Potency [10] | Potency [11] | Potency [17]

COC(=O)c1ccccc1C(=O)O
inactive: outcome [1] | outcome [2] | outcome [3] | outcome [18] | Potency [4] | outcome [5] | outcome [6] | Potency [7] | Potency [8] | Potency [10] | Potency [11] | Potency [17]

C/C(CC(C)C)=N\O
inactive: outcome [1] | outcome [2] | outcome [18] | outcome [12] | Potency [4] | outcome [5] | outcome [6] | Potency [7] | Potency [8] | Potency [16] | Potency [9] | Potency [10] | Potency [11] | Potency [17]

COC(=O)CCCCC(CCSS/C(CCO)=C(\C)N(C=O)Cc1cnc(C)nc1N)SC(C)=O (configuration not stated)
inactive: outcome [1] | outcome [2] | outcome [18] | outcome [12] | Potency [4] | outcome [5] | outcome [6] | Potency [7] | Potency [8] | Potency [9] | Potency [10] | Potency [11]

C[Si]1(C)O[Si](C)(C)O[Si](C)(C)O[Si](C)(C)O[Si](C)(C)O1
inactive: outcome [1] | outcome [2] | outcome [3] | outcome [18] | Potency [4] | outcome [5] | outcome [6] | Potency [7] | Potency [16] | Potency [9] | Potency [10] | Potency [11] | Potency [17]

OC[C@@H](O)C(O)[C@@H](O)CO (some centres not stated)
active: Potency [16] 40.4 µM
inactive: outcome [1] | outcome [2] | outcome [3] | outcome [18] | Potency [4] | outcome [5] | outcome [6] | Potency [7] | Potency [10] | Potency [11] | Potency [17]

CC(C)=CCC[C@@](C)(O)[C@H]1CC=C(C)CC1
inactive: outcome [1] | outcome [18] | outcome [12] | Potency [4] | outcome [5] | outcome [6] | max activation [13] 1.39% | Potency [14] | Potency [15] | Potency [8] | Potency [11]
active: Potency [7] 29.8 µM | Potency [16] 8.71 µM | Potency [9] 17.4 µM

CCOc1ccccc1OCC1CNCCO1 (configuration not stated)
active: Potency [10] 0.575 µM
inactive: outcome [1] | outcome [2] | outcome [18] | outcome [12] | Potency [4] | outcome [6] | Potency [7] | Potency [9] | Potency [11]

CCN1CCCC1CN (configuration not stated)
inactive: outcome [1] | outcome [2] | outcome [18] | outcome [12] | Potency [4] | outcome [5] | outcome [6] | Potency [7] | Potency [9] | Potency [10] | Potency [11] | Potency [17]

C/C=C(\C)C(=O)OCCc1ccccc1
active: Potency [10] 39.9 µM
inactive: outcome [1] | outcome [2] | outcome [18] | outcome [12] | Potency [4] | outcome [6] | Potency [7] | Potency [11] | Potency [17]

CCc1occc(=O)c1O
inactive: outcome [1] | outcome [18] | outcome [12] | Potency [4] | outcome [5] | outcome [6] | Potency [7] | Potency [8] | Potency [16] | Potency [9] | Potency [10] | Potency [11] | Potency [17]

COc1cc2c(cc1OC)CN(C(=O)[C@H](C)N[C@@H](CCc1ccccc1)C(=O)O)[C@H](C(=O)O)C2
inactive: outcome [1] | outcome [2] | outcome [18] | outcome [12] | Potency [4] | outcome [5] | outcome [6] | Potency [7] | Potency [16] | Potency [9] | Potency [10] | Potency [11] | Potency [17]

CC(=O)OC(C)=O
active: Potency [16] 72.3 µM
inactive: outcome [1] | outcome [2] | outcome [18] | Potency [4] | outcome [6] | Potency [7] | Potency [8] | Potency [9] | Potency [10] | Potency [11] | Potency [17]

c1ccc2c(CC3=NCCN3)cccc2c1
active: Potency [8] 9.77 µM
inactive: outcome [1] | outcome [18] | outcome [12] | Potency [4] | outcome [5] | outcome [6] | Potency [7] | max activation [13] 14.1% | Potency [14] | Potency [15] | Potency [16] | Potency [9] | Potency [10] | Potency [11] | Potency [17]

CC/C=C\CCOC(=O)c1ccccc1O
active: Potency [10] 31.7 µM
inactive: outcome [1] | outcome [2] | outcome [18] | outcome [12] | Potency [4] | outcome [5] | outcome [6] | Potency [17]
